From PubChem BioAssay (EPA / NIEHS)
Records with an inconclusive call do not appear. Activity calls are given as the source filed them. The calls were made as follows, unless noted: active = hit-call score of the fitted dose curve at least 0.9, where 1 is the maximum; inactive = score below 0.9. Peptide text beside a SMILES is read from it.

Assays:
[1] = biological target: Estrogen receptor (Homo sapiens) (UniProt P03372); assay: CCTE_Deisenroth_AIME_384WELL_LUC_Active: CCTE's 384-well Estrogen Receptor Transactivation Assay with AIME metabolic competence (ERTA luciferase; metabolism positive), Deisenroth Lab (AID 2284030; active = hit-call score of the fitted dose curve at least 0.9, where 1 is the maximum)
Method in brief: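 AIME metabolism-positive mode: chemicals 0.002 - 200 uM, 2 h with alginate-bound PB/BNF-induced rat S9 → medium to VM7Luc4E2 ERTA, 24 h → luciferase. Positive fit vs 17beta-estradiol; n=4 typical.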

[2] = biological target: Estrogen receptor (Homo sapiens) (UniProt P03372); assay: CCTE_Deisenroth_AIME_384WELL_LUC_Inactive: CCTE's 384-well Estrogen Receptor Transactivation Assay without AIME metabolic competence (ERTA luciferase; metabolism negative), Deisenroth Lab (AID 2284038; active = hit-call score of the fitted dose curve at least 0.9, where 1 is the maximum;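 also: VM7Luc4E2 breast cells given medium preincubated 2 h with S9-free microspheres; hits raise estrogen receptor luciferase signal so potencies reflect agonists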)
Method in brief: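 Metabolism-negative mode: AIME lids stamped in alginate-water, no hepatic S9. 2 h chemical incubation → medium onto VM7Luc4E2 ERTA, 24 h. Readout luciferase luminescence; gain-of-signal fit vs 17beta-estradiol. Conc. 0.002 - 200 uM.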

[3] = CCTE_Deisenroth_AIME_384WELL_CTox_Inactive: Cytotoxicity Assessment (CTOX) in CCTE's 384-well Estrogen Receptor Transactivation Assay without AIME metabolic competence (metabolism negative), Deisenroth Lab (AID 2284039; active = hit-call score of the fitted dose curve at least 0.9, where 1 is the maximum;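 also: cell viability via live-cell protease substrate cleaved to fluorescent probe; cells exposed 24 h to medium preincubated 2 h with alginate-water beads without S9; loss of fluorescence signal means loss of viability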)
Method in brief: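 Fluorescent protease-substrate viability readout after 24 h exposure of VM7Luc4E2 cells to conditioned medium. Chemicals (0.002–200 uM) first sat 2 h over alginate-water beads, no S9. Data fitted bidirectionally, loss of signal meaning viability loss.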

[4] = biological target: Estrogen receptor (Homo sapiens) (UniProt P03372); assay: CCTE_Deisenroth_AIME_384WELL_LUC_Shift: CCTE's 384-well Estrogen Receptor Transactivation Assay with AIME metabolic competence data shift (ERTA luciferase; difference in metabolism positive and negative), Deisenroth Lab (AID 2284041);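 also: shift is response with S9 minus without S9 so positive means metabolism raised ER signal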
Method in brief: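 Here, parent compounds undergo 2 h phase I metabolism by PB/BNF-induced rat S9 before 24 h transactivation in VM7Luc4E2 cells; the curve models S9-positive minus S9-negative response over a 10-point series.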

[5] = CCTE_Shafer_MEA_acute_per_network_burst_electrodes_number_mean: CCTE's Neural Acute Assay for Mean Number of Electrodes in a Network Burst, Shafer Lab (AID 2284021);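 also: curves fitted for decreases only so hits reduce electrodes per burst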
Method in brief: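 Primary rat cortical networks, mwMEA, 37 C. 20 min stabilization, 40 min baseline, compound 0.03-40 uM, 40 min re-record. Wells need >=10 active electrodes; percent change per well, negative fitting direction.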

[6] = CCTE_Shafer_MEA_acute_network_burst_percentage: CCTE's Neural Acute Assay for Percentage of Network Bursts, Shafer Lab (AID 2284022);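 also: curves fitted for loss so actives lower network burst percentage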
Method in brief: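 Readout is the fraction of spikes falling in network bursts, expressed as per-well percent change from a 40-min pre-exposure baseline. Primary rat cortical neurons on MEA were exposed to 0.03-40 uM compound on DIV 13 or 15 and recorded for 40 min at 37 C.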

[7] = CCTE_Shafer_MEA_acute_cross_correlation_area: CCTE's Neural Acute Assay for Area of Cross Correlation, Shafer Lab (AID 2284024);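 also: area under pooled inter-electrode spike cross-correlation near zero lag as percent change from own baseline; curves fitted for loss of cross-correlation area so actives lower synchrony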
Method in brief: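 Plates equilibrated 20 min at 37 C, then 40 min baseline was recorded, compound was added (0.03-40 uM), and a further 40 min was recorded. Wells needed ≥10 active electrodes (≥5 spikes/min) on exposure day.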

[8] = CCTE_Shafer_MEA_acute_cross_correlation_HWHM: CCTE's Neural Acute Assay for Cross Correlation at Half Width at Half Maximum, Shafer Lab (AID 2284026);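 also: percent change per well from pre-dose baseline in spike cross-correlogram half width; hits are a decrease in cross-correlogram half width relative to DMSO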
Method in brief: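 Rat cortical neuron cultures on microelectrode arrays were equilibrated 20 min at 37 C, recorded 40 min at baseline, then 40 min after compound addition (0.03-40 uM, ≥3 wells). Spikes were detected at 8x rms noise after 300-5000 Hz band-pass filtering.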

[9] = biological target: Estrogen receptor (Homo sapiens) (UniProt P03372); assay: CCTE_Deisenroth_AIME_96WELL_LUC_Active: CCTE's 96-well Estrogen Receptor Transactivation Assay with AIME metabolic competence (ERTA luciferase; metabolism positive), Deisenroth Lab (AID 2284023; active = hit-call score of the fitted dose curve at least 0.9, where 1 is the maximum)
Method in brief: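 Metabolism-positive mode: induced rat hepatic S9 in alginate microspheres conditions test solutions (0.002 - 200 uM, 10 points) for 2 hours. VM7Luc4E2 ER luciferase reporter cells then exposed 24 h; positive-direction fit against 17beta-estradiol, n=4 typical.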

[10] = biological target: Estrogen receptor (Homo sapiens) (UniProt P03372); assay: CCTE_Deisenroth_AIME_96WELL_LUC_Inactive: CCTE's 96-well Estrogen Receptor Transactivation Assay without AIME metabolic competence (ERTA luciferase; metabolism negative), Deisenroth Lab (AID 2284025; active = hit-call score of the fitted dose curve at least 0.9, where 1 is the maximum)
Method in brief: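 Metabolism-negative arm: chemicals (0.002–200 uM, 10 points) incubated 2 h with alginate-water microspheres, then medium moved onto VM7Luc4E2 cells for 24 h luciferase read-out. Positive direction vs 17beta-estradiol; n≥4 experiments.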

[11] = CCTE_Shafer_MEA_dev_firing_rate_mean: CCTE's Neural Network Formation Assay for Mean Firing Rate, Shafer Lab (AID 2284031)
Method in brief: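 Extracellular spike frequency, AUC over DIV 5–12 recordings, in rat cortical neuron MEA cultures dosed from plating; loss direction vs DMSO.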

[12] = CCTE_Shafer_MEA_dev_per_burst_spike_percent: CCTE's Neural Network Formation Assay for Percent of Spikes in a Burst, Shafer Lab (AID 2284032)
Method in brief: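 Value is trapezoidal AUC over recordings on days 5, 7, 9 and 12 of the well-mean fraction of spikes falling in single-electrode bursts; rat cortical cultures exposed continuously from plating, treatment renewed DIV 5 and 9, fitted downward against DMSO.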

[13] = CCTE_Shafer_MEA_dev_active_electrodes_number: CCTE's Neural Network Formation Assay for Number of Active Electrodes, Shafer Lab (AID 2284040; active = hit-call score of the fitted dose curve at least 0.9, where 1 is the maximum)
Method in brief: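 Developing rat cortical networks on MEAs, exposed DIV 0–12. Value is the AUC of active-electrode counts (≥5 spikes/min) from days 5, 7, 9, 12, relative to DMSO.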

[14] = CCTE_Shafer_MEA_dev_burst_rate: CCTE's Neural Network Formation Assay for Burst Rate, Shafer Lab (AID 2284042)
Method in brief: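 Exposure ran continuously over 12 days of network development in rat cortical cultures, with compound refreshed during full media changes on DIV 5 and 9. Single-electrode bursts per recording time, well-mean over active electrodes, trapezoidal AUC across days 5–12, fitted downward relative to DMSO.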

[15] = CCTE_Shafer_MEA_dev_per_burst_interspike_interval: CCTE's Neural Network Formation Assay for Burst Interspike Interval, Shafer Lab (AID 2284044)
Method in brief: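 Neurons from rat cortex plated onto PEI-coated MEA wells with laminin […] at 1.5 x 10^5 cells/well, then treated from day 0. Media and compound fully replaced on DIV 5 and 9. Extracellular spontaneous firing recorded four times; interspike interval per burst summarised as AUC.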

[16] = CCTE_Shafer_MEA_dev_burst_duration_mean: CCTE's Neural Network Formation Assay for Mean Burst Duration, Shafer Lab (AID 2284045)
Method in brief: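 Network-formation assay in primary rat cortical neurons; treatment spans twelve days of development. Mean burst duration per well is integrated by trapezoidal AUC and fitted in the loss-of-signal direction against DMSO baseline.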

[17] = CCTE_Shafer_MEA_dev_interburst_interval_mean: CCTE's Neural Network Formation Assay for Mean Interburst Interval, Shafer Lab (AID 2284046);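 also: well-mean interburst interval of bursting electrodes as AUC over four recording days; curve fitted for decrease in interburst interval relative to DMSO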
Method in brief: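 Primary rat cortical neurons on PEI-coated 48-well MEA plates (laminin added with cells at plating) (16 electrodes/well), exposed from plating day 0 with renewal at DIV 5 and 9. Mean inter-burst interval averaged over bursting electrodes, AUC across days 5, 7, 9, 12; DMSO baseline.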

[18] = CCTE_Shafer_MEA_dev_bursting_electrodes_number: CCTE's Neural Network Formation Assay for Number of Bursting Electrodes, Shafer Lab (AID 2284043; active = hit-call score of the fitted dose curve at least 0.9, where 1 is the maximum)
Method in brief: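 Counted: electrodes with burst rate ≥1 per 2 min in each well. Cells: primary rat cortex, 1.5 x 10^5/well, on 16-electrode MEA wells. Exposure: DIV 0–12, compound renewed DIV 5 and 9. Recording days 5, 7, 9, 12; AUC vs DMSO baseline.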

Measured: AC50

Sequence of Estrogen receptor (Homo sapiens) (P03372 whole entry, looked up): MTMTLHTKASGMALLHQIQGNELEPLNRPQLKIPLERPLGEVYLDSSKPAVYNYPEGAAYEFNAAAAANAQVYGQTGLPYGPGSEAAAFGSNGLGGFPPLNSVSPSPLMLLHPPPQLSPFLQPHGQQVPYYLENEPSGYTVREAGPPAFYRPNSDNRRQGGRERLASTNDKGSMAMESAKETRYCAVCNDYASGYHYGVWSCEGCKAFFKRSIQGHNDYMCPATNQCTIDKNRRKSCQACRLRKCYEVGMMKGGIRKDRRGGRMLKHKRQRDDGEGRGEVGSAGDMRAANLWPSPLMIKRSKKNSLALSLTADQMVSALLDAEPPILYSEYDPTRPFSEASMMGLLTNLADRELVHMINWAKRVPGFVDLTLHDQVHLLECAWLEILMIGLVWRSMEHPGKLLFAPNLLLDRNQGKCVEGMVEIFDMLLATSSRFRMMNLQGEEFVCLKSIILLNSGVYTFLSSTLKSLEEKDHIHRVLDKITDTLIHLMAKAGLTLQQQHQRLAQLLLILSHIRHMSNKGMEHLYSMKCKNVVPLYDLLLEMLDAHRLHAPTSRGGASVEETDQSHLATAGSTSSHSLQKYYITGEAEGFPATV

CC(=O)/C=C/C1C(C)=CCCC1(C)C (stereo unspecified)
inactive: [1] | [2] | [3] | [4]

Nc1ccc(C(=O)O)cc1
inactive: [1] | [2] | [3] | [4]

Nc1nc(N)nc(-c2ccccc2)n1
inactive: [5] | [6] | [7] | [8]

c1ccc(Nc2cccc3ccccc23)cc1
active: [6] 27.8 µM | [9] 17.7 µM | [7] 0.465 µM | [10] 12.7 µM | [8] 5.12 µM
inactive: [5]

CCCC(C)C(=O)OCC (stereo unspecified)
inactive: [5] | [6] | [7] | [8]

CCOC(=O)C1=NOC(c2ccccc2)(c2ccccc2)C1
inactive: [1] | [2] | [3] | [4]

CCCCCCCCCCCCCCCCCCOS(=O)(=O)O
inactive: [1] | [2] | [3] | [4]

C1CNCCN1
inactive: [5] | [6] | [7] | [8]

CC(CCC(=O)O)(c1ccc(O)cc1)c1ccc(O)cc1
inactive: [5] | [6] | [7] | [8] | [3]
active: [1] 100 µM | [2] 71.4 µM | [4] 20.7 µM

CC1(C)CC(O)CC(C)(C)N1[O]
active: [6] 0.0204 µM
inactive: [5] | [7] | [8]

COC(=O)[C@H](Cc1ccccc1)NC(=O)[C@@H](N)CC(=O)O (H-Asp-Phe-OMe)
active: [5] 15 µM
not listed: [3] | [9] | [10] | [18]
inactive: all other assays above

CCCCNS(=O)(=O)c1ccccc1
not listed: [3] | [5] | [6] | [7] | [8] | [9] | [10]
inactive: all other assays above

O=C(O)CC(C(=O)O)S(=O)(=O)O (stereo unspecified)
inactive: [1] | [2] | [3] | [4]

CCCCC/C=C\C/C=C\CCCCCCCC(=O)O
inactive: [1] | [2] | [3] | [4]

CCCCCCCCCC[N+](C)(CCCCCCCCCC)CCC[Si](OC)(OC)OC
active: [3] 100 µM
inactive: [1] | [4]

COC(=O)c1ccccc1C
inactive: [1] | [2] | [3] | [4]
